{"source": "the supplement of paper PMC10849652", "note": "The full data set covers some 8,800 targets. This sample favours those with a hit. About 0.5% of all pairs of compound and target were hits."}
{"compound": "CC[C@@H]1C(=O)N(C)c2cnc(Nc3ccc(C(=O)N[C@H]4CC[C@H](N5CCN(CC6CC6)CC5)CC4)cc3OC)nc2N1C(C)C [volasertib]", "experiment": "log2 fold change, soluble protein after heating vs DMSO (PISA); higher = thermal stabilisation; K562 lysate, 10 uM; active = over 0.2 and 3.5 SD of the protein, either way, in both replicates (recomputed)", "outline": "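K562 pellets were dounce-homogenised in PBS pH 7.4 with 1 mM MgCl2, and the crude extract at 1 mg/mL protein was treated with 10 μM compound for 30 min. Aliquots were heated for 3 min across 48°C-58°C, pooled, and brought to 0.5% NP-40 at 4°C; soluble protein was the supernatant after 21,000xg for 90 min. Soluble protein was quantified by TMTpro 16plex LC-MS/MS with channel sums equalised, and reported as log2 fold change in thermal stability against DMSO controls, with values from duplicates.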"}
{"target": "DHFR (UniProt P00374)", "sequence (P00374 whole entry, looked up)": "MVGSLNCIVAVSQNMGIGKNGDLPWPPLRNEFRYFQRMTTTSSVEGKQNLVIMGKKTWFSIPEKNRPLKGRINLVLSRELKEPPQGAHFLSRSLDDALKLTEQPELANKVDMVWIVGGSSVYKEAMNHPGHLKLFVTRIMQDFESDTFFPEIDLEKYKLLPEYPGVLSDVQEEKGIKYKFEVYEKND", "log2 fold change": "0.013 (inactive)"}
{"target": "COG4 (UniProt Q9H9E3)", "log2 fold change": "-0.088 (inactive)"}
{"target": "COASY isoform 2 (UniProt Q13057)", "sequence (Q13057 whole entry, looked up)": "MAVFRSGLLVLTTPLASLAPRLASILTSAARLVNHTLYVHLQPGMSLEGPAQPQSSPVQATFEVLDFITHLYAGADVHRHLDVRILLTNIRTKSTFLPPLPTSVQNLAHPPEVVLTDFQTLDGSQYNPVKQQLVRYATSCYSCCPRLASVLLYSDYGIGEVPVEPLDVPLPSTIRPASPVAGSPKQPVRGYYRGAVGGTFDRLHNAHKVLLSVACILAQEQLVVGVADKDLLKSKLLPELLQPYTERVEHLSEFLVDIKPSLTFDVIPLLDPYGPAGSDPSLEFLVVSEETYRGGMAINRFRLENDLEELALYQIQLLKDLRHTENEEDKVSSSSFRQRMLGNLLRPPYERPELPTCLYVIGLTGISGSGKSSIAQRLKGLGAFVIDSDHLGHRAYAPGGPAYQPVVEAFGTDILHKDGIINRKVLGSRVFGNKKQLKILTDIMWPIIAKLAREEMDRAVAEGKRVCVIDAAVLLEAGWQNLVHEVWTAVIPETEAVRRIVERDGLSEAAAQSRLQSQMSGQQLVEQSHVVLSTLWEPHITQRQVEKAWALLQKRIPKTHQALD", "log2 fold change": "-0.098 (inactive)"}
{"target": "DDX4 (UniProt Q9NQI0)", "log2 fold change": "-0.021 (inactive)"}
{"target": "COG5 isoform 2 (UniProt Q9UP83)", "log2 fold change": "-0.084 (inactive)"}
{"target": "COX7B (UniProt P24311)", "sequence (P24311 whole entry, looked up)": "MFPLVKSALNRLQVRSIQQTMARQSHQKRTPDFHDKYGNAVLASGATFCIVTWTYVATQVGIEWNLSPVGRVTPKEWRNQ", "log2 fold change": "0.004 (inactive)"}
{"target": "CSNK1A1 (UniProt P48729)", "sequence (P48729 whole entry, looked up)": "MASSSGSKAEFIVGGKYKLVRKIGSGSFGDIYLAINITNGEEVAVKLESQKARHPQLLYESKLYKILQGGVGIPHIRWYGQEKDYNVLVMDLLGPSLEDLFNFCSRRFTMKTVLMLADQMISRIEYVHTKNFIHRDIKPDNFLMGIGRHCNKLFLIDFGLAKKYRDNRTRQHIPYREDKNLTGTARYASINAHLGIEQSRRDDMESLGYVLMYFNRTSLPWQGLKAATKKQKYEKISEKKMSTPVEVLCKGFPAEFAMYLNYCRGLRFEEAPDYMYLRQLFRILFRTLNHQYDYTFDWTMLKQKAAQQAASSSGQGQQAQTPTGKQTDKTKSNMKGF", "log2 fold change": "-0.066 (inactive)"}
{"target": "DLG3 isoform 2 (UniProt Q92796)", "sequence (Q92796 whole entry, looked up)": "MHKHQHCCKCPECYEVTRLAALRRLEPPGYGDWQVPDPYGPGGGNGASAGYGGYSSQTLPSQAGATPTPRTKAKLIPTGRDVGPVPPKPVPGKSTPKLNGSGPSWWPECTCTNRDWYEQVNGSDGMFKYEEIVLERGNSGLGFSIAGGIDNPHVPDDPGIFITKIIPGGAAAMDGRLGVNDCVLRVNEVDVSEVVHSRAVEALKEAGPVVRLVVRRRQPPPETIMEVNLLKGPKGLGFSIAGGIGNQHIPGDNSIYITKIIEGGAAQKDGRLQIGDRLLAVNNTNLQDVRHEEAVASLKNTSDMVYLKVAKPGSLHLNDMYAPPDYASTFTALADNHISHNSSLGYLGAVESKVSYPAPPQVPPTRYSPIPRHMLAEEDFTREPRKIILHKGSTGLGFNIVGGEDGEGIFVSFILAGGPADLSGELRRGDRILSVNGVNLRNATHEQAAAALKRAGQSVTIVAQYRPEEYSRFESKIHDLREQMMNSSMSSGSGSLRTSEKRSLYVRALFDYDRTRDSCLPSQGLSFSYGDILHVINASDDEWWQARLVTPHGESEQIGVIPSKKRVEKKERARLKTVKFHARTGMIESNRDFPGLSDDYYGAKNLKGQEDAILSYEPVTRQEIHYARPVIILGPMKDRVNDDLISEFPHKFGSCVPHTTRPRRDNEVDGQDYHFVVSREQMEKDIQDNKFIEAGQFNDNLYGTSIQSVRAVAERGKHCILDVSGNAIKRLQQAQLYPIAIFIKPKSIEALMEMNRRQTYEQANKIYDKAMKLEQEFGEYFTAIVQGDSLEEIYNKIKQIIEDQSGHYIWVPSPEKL", "log2 fold change": "-0.006 (inactive)"}
{"target": "CUX1 isoform 2 (UniProt Q13948)", "log2 fold change": "-0.001 (inactive)"}
{"target": "DCTN1 isoform 4 (UniProt Q14203)", "log2 fold change": "-0.019 (inactive)"}
{"target": "DDAH1 (UniProt O94760)", "sequence (O94760 whole entry, looked up)": "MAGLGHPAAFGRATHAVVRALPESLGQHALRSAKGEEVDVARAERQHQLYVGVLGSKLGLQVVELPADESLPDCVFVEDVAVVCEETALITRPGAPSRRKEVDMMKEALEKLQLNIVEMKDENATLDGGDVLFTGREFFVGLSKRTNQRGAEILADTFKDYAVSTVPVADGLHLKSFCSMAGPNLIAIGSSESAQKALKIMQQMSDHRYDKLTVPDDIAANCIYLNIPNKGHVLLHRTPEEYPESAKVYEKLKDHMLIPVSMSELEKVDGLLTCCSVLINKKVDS", "log2 fold change": "0.068 (inactive)"}
{"target": "CSNK1G3 (UniProt Q9Y6M4)", "log2 fold change": "0.002 (inactive)"}
{"target": "CUX1 isoform 3 (UniProt P39880)", "log2 fold change": "-0.004 (inactive)"}
{"target": "CINP isoform 3 (UniProt Q9BW66)", "sequence (Q9BW66 whole entry, looked up)": "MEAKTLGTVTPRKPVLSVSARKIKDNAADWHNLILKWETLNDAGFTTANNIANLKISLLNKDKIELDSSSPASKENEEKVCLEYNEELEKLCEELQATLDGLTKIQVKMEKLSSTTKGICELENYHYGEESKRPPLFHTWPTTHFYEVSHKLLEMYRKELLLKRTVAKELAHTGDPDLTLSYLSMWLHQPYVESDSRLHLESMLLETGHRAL", "log2 fold change": "-0.05 (inactive)"}
{"target": "CNNM2 (UniProt Q9H8M5)", "log2 fold change": "-0.043 (inactive)"}
{"target": "CNTN4 (UniProt Q8IWV2)", "sequence (Q8IWV2 whole entry, looked up)": "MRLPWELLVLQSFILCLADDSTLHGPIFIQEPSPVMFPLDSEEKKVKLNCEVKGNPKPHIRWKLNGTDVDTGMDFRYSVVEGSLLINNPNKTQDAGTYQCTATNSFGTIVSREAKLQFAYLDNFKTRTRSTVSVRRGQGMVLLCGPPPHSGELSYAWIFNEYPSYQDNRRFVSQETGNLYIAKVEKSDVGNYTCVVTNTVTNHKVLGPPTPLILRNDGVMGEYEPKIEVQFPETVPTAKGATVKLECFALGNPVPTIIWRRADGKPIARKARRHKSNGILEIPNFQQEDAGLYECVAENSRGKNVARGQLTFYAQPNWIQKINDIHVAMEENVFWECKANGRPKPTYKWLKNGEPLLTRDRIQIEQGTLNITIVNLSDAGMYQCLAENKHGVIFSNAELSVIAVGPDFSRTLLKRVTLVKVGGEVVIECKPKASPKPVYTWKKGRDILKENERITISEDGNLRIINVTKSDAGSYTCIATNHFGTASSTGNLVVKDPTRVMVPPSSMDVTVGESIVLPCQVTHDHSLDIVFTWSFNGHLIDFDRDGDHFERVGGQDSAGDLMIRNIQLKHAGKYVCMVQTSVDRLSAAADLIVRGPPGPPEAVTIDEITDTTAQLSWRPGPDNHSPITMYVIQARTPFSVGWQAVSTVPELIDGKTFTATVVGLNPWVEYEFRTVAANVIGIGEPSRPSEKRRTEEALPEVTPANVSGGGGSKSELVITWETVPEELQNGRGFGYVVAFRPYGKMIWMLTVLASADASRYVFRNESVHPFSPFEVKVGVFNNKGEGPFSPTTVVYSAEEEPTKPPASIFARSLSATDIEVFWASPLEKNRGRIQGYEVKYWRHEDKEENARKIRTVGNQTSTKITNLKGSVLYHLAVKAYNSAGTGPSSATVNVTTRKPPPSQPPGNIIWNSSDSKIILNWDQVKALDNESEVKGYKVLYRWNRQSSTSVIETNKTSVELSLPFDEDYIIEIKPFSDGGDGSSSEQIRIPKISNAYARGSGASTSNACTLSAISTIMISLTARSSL", "log2 fold change": "0.024 (inactive)"}
{"target": "DNAJC24 (UniProt Q6P3W2)", "sequence (Q6P3W2 whole entry, looked up)": "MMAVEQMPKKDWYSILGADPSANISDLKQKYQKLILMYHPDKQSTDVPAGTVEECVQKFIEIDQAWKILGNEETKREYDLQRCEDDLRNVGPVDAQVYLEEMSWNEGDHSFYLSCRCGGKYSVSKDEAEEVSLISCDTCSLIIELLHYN", "log2 fold change": "0.027 (inactive)"}
{"target": "DNAH10 (UniProt Q8IVF4)", "log2 fold change": "0.044 (inactive)"}
{"target": "COQ8A (UniProt Q8NI60)", "log2 fold change": "-0.026 (inactive)"}
{"target": "CNOT4 isoform 9 (UniProt O95628)", "sequence (O95628 whole entry, looked up)": "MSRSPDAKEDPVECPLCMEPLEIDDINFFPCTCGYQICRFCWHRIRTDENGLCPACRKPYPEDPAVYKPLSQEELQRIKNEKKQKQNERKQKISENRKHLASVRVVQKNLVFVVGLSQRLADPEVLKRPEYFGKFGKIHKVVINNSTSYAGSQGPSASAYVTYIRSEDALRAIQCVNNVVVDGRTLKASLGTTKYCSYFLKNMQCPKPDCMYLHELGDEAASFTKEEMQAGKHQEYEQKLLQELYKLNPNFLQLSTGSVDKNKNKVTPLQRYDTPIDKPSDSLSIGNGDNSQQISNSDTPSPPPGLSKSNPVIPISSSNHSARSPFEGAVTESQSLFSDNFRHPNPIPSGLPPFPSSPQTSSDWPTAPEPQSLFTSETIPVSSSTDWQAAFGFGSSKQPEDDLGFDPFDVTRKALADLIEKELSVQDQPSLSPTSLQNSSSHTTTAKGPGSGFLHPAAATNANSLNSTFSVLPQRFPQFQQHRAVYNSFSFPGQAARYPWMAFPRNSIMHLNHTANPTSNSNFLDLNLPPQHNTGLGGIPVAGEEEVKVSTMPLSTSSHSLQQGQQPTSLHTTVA", "log2 fold change": "-0.03 (inactive)"}
{"target": "CKS1B (UniProt P61024)", "sequence (P61024 whole entry, looked up)": "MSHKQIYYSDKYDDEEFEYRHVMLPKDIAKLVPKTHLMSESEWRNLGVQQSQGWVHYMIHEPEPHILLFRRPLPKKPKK", "log2 fold change": "-0.018 (inactive)"}
{"target": "DDB2 (UniProt Q92466)", "sequence (Q92466 whole entry, looked up)": "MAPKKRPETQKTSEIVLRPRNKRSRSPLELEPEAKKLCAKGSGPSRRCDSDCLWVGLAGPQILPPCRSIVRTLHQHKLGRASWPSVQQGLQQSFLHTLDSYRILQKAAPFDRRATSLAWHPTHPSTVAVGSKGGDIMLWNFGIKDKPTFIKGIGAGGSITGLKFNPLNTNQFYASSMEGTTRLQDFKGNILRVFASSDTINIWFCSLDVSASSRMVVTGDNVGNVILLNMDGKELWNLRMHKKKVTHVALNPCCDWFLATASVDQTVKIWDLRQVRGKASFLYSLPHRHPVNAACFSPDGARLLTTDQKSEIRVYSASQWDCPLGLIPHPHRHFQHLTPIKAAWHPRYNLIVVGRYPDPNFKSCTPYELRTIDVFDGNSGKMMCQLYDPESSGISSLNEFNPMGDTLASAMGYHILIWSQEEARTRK", "log2 fold change": "-0.003 (inactive)"}
